Laboratory results taken from PubChem BioAssay (NCI).
The panel holds about 83,000 compounds, 20% with a hit somewhere; the sample as a whole holds those more often.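 Negative percent growth values reflect cell death: -40 means 40% of the cells present at the start died, and -100 means all died.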 Active and inactive are the calls of the source.

Each compound was assayed on IGROV1 ovarian (assay: NCI-60 one-dose screen, 48 h (100 = growth as untreated, 0 = no growth, -100 = all killed)). Conditions: 10 µM unless noted.
Description: Growth inhibition of the IGROV1 human tumor cell line is measured as a screen for anti-cancer activity. Cells are grown in 96 well plates and exposed to the test compound for 48 hours. Compounds are tested at a single concentration, which is 10^-5 M for most compounds. The reported endpoint is percent growth (GI% or GIPRCNT), where numbers from 0 - 100% represent growth inhibition, and numbers from -100% - 0 represent cell death. For example, a value of 40 represents 60% growth inhibition. A value of 0 means no net growth occurred over the course of the experiment. A value of -40 indicates 40% of cells at the beginning of the experiment died by the end of the experiment. A value of -100 means all cells are dead at the end of the experiment.
NCI-60 Human Tumor Cell Lines Screen was performed using the standard one-dose NCI protocol, which is described in more detail at https://dtp.cancer.gov/discovery_development/nci-60/default.htm.
Compounds with GIPRCNT values below 10 were considered active. Activity score was based on GIPRCNT using the following formula: […]
Score is 0 for GIPRCNT values of 100 or above, 50 for GIPRCNT values of 0, and 100 for GIPRCNT values of -100.

| Compound | growth |
| --- | --- |
| CC(O)c1cc[cH-]c1.[Fe+2].c1cc[cH-]c1 (stereo not given) | 106% (inactive) |
| CCn1cnc(C[C@H](NC(=O)[C@@H](NC(=O)Nc2cc(C(F)(F)F)cc(C(F)(F)F)c2)C(C)(C)C)C(=O)OC)c1 | -71.5% [100 µM] (active) |
| Nc1nc2c(c3cnccc13)C(c1cccc(Br)c1)Cc1cnccc1-2 (stereo not given) | 27.9% (inactive) |
| CCN(CC)CCCC(C)Nc1c(C)cnc2cc(Cl)c(C)cc12 (stereo not given) | 96.3% (inactive) |
| CCN(CC)c1ccc2nc3ccc(N=Nc4ccc(O)cc4)cc3[n+](-c3ccccc3)c2c1 | 8.59% (active) |
| Cc1nc(N)sc1C(=O)NCCO | 118% (inactive) |
| N=C(N)N=Nc1ccc(NN=C(N)N)c2ccccc12 | 107% (inactive) |
| COc1ccc(CN2C(=O)/C(=C\C(=O)c3ccc(OCCN4CCCCC4)cc3)c3ccccc32)cc1 | 68.7% (inactive) |
| COC(=O)c1ccc(C(=Nc2ccc(N(C)C(=O)CN3CCN(C)CC3)cc2)c2c(O)[nH]c3ccc(C(=O)OC)cc23)cc1 | 5.1% (active) |
| CCCCCCCCCCCCCCCCNC(=S)N/N=C/c1ccc(OC)cc1 | 106% (inactive) |
| CCOc1nc(-c2ccccc2)cc2c(O)c(C(=O)N/N=C/c3ccccc3O)[nH]c(=O)c12 | 50.1% (inactive) |
| Cc1ccc(S(=O)(=O)NC(CCC(=O)Nc2ccccc2)C(=O)Nc2ccccc2)cc1 (stereo not given) | -25.1% (active) |
| CCC(C)C1NC(=O)C(CCCCN)NC(=O)C(CCCCN)NC(=O)C(CC(C)C)NC(=O)C(CCCCN)NC(=O)C(C(C)CC)NC(=O)C(C(C)C)NC(=O)C(C(C)CC)NC(=O)C(CCCCN)NC(=O)C(CCCCN)NC(=O)C(C)NC(=O)C(CCCCN)NC(=O)C(CC(C)C)NC1=O (stereo not given) | 24.4% (inactive) |
| Cc1[nH]n(C(=S)Nc2nc3cc(Cl)c(F)cc3s2)c(=O)c1N=Nc1ccc(F)c(Cl)c1 | 88.4% (inactive) |
| C#CCCCCCCC[C@@H]1OC(=O)[C@H]([C@@H](C)CC)NC(=O)[C@@H]([C@@H](C)CC)NC(=O)CC(=O)[C@@H]1C | 89.1% (inactive) |
| COc1cc2ncnc(-n3ncc4cc(NC(=O)Nc5ccc(Cl)c(C)c5)ccc43)c2cc1OC | 96.2% (inactive) |
| C=C(NC(=O)[C@H](C(C)C)N(C)c1cccc2[nH]ccc12)C(=O)OC | 111% (inactive) |
| N#CCCCCCCCCCCC#N | 124% (inactive) |
| COc1ccc(-c2nc(SCC(C)C)nc(Nc3ccccc3)c2C#N)cc1 | 74.7% (inactive) |
| COc1cc(C(=O)Nc2ccc(N(C)C)cc2)cc(OC)c1OC | 93.7% (inactive) |

| Compound | growth |
| --- | --- |
| Cc1nc2c(nnn2-c2ccccc2)c2nc(-c3ccccc3)oc(=O)c12 | 111% (inactive) |
| CCOC(=O)C1=C(C(F)(F)F)NC(=O)NC1CN1C(=O)c2ccccc2C1=O (stereo not given) | 122% (inactive) |
| CCCCn1c(Cc2ccc(OC)cc2)nc2cc(OC)c(OC)cc2c1=O | 81.3% (inactive) |
| CNc1nc2ncn(C)c2c(=O)[nH]1 | 94.2% (inactive) |
| CC(=O)N1CCN(CCNC(=O)n2cc(-c3ccncc3)c(-c3cc(O)cc(Cl)c3)n2)CC1 | 76.2% (inactive) |
| O=C(Nn1cnc2ccccc21)N1CCCC1 | 39.4% (inactive) |
| CCC(C)[C@H](NC(=O)Nc1cc(C(F)(F)F)cc(C(F)(F)F)c1)C(=O)N[C@@H](Cc1cn(C)cn1)C(=O)OC (stereo not given in full) | -81.5% [100 µM] (active) |
| CCCCCCCCCCN1CC2CCCCC2C1 (stereo not given) | 90% (inactive) |
| O=C(N/N=C\c1ccc(Cl)cc1)C(=O)N/N=C\c1ccc(Cl)cc1 | 88.7% (inactive) |
| C#CCCCCCCC[C@@H]1OC(=O)[C@H]([C@@H](C)CC)NC(=O)[C@H]([C@@H](C)CC)NC(=O)CC(=O)[C@@H]1C | 89.5% (inactive) |
| CCCCCCCCCCCCCCCCC(=O)O.CCCCCCCCCCCCCCCCCC(=O)O.CCCCCCCCCCCCCCCCCC(=O)O.CCCCCCCCCCCCCCCCCC(=O)O.CCCCCCCCCCCCCCCCCC(=O)O.CO[CH-]OC12COC1CC(O)C1(C)C(O)C(OC(C)O)C3=C(C)C(OC(=O)C(O)C([NH-])c4ccccc4)CC(O)(C(OC(=O)c4ccccc4)C21)C3(C)C.[Cu+].[Zn].[Zn].[Zn].[Zn].[Zn] (stereo not given) | 33.4% (inactive) |
| COc1ccccc1Cn1cc2c(c1)-c1oncc1CC2 | 16.2% (inactive) |
| CCN(CC)CCCNc1c2ccc(Cl)cc2nc2ccc(OC)cc12 | 6.62% (active) |
| CCOC(=O)C1=C(C(F)(F)F)NC(=S)NC1CN1C(=O)c2ccccc2C1=O (stereo not given) | 104% (inactive) |
| N#CC1=C(N2CCOCC2)NC2c3ccccc3Sc3ccccc3N2C1=N (stereo not given) | 79.1% (inactive) |
| CC1CCCCC[N+]12CCCC2 (stereo not given) | 102% (inactive) |
| COc1ccc(CNCCCN2C(=O)c3ccc4c5c(ccc(c35)C2=O)C(=O)N(CCCNCc2ccc(OC)c(OC)c2OC)C4=O)c(OC)c1OC | -79.6% (active) |
| Cc1ccc(S(=O)(=O)N/N=C2\CC3CCC2C3)cc1 (stereo not given) | 101% (inactive) |
| O=C(C(=O)N1CCOCC1)c1ccc(O[C@H]2O[C@H](CO)[C@@H](O)[C@H](O)[C@@H]2O)cc1 | 106% (inactive) |
| Nc1ccc(N=Nc2ccccc2)c2cc(S(=O)(=O)O)ccc12 | 108% (inactive) |
